“And” between values parts separate entries of the source, which are not always exact repeats. Equal entries are not always repeated. Inconclusive results are not listed. The source holds several records for some structures; these can differ, active in one and inactive in another. The source made the active and inactive calls. The calls were made as follows: active = hit-call score of the fitted dose curve at least 0.9, where 1 is the maximum; inconclusive = response in the unintended direction; inactive = score below 0.9.
Biological target: Nuclear receptor subfamily 1 group I member 2 (Homo sapiens) (UniProt O75469)
Test: ATG_PXR_TRANS: Attagene TRANS-FACTORIAL HepG2 Assay for human Pregnane X Receptor (PXR) (AID 2283008)
Experimental: ATG_TRANS is a cell-based, multiplexed-readout assay that uses HepG2, a human liver cell line, with measurements taken at 24 hours after chemical dosing in a 24-well plate.ATG_PXR_TRANS is one of 30 assay component(s) measured or calculated from the ATG_TRANS assay. It is designed to make measurements of mRNA induction, a form of inducible reporter, as detected with fluorescence intensity signals by Reverse transcription polymerase chain reaction (RT-PCR) and Capillary electrophoresis technology.Data from the assay component ATG_PXR_TRANS was analyzed into 1 assay endpoint. This assay endpoint, ATG_PXR_TRANS, was analyzed in the positive analysis fitting direction relative to DMSO as the negative control and baseline of activity. Using a type of inducible reporter, measures of mRNA for gain-of-signal activity can be used to understand the reporter gene at the transcription factor-level as they relate to the gene NR1I2. Furthermore, this assay endpoint can be referred to as a primary readout, because this assay has produced multiple assay endpoints where this one serves a reporter gene function. To generalize the intended target to other relatable targets, this assay endpoint is annotated to the nuclear receptor intended target family, where the subfamily is non-steroidal.
Human liver HepG2 cells are transiently transfected with multiple reporter transcription units (MRTUs) in 6-well plates using FuGene 6 reagent (Roche; 3 ml FuGene/1 mg DNA). The MRTU constructs are regulated by a cis-regulating element (promoter). […] A major difference between the CIS and TRANS system is that in CIS activities of endogenous TFs are measured, whereas the TRANS assay evaluates changes in activities of exogenous, chimeric NR-Gal4 proteins. […] At the end of 24 hour incubation, total RNA was isolated using TriZol reagent (Invitrogen). The isolated RNA is then reverse-transcribed using oligo(dT) primer and Mo-MLV reverse transcriptase (Invitrogen) with DNAse I (Ambion) treatment for 30 min. The one-tenth of the produced cDNA was amplified by PCR using Taq DNA polymerase (Invitrogen) and two reporter sequence-specific primers. The PCR products were fluorescently labeled by primer extension with 6-arboxyfluorescein (6-FAM) 5'-labeled reporter sequence-specific primer (2 min at 95 C, 20 s at 68 C and 10 min at 72 C) and these products were digested with 5U of HpaI (New England Biolabs) for 2h at 37 C. The fragments were purified using Qiaquick PCR columns (Qiagen), analyzed on an ABI 3130xL genetic analyzer (Applied Biosystems) with peak positions identified by using a set of X-rhodamine (ROX)-labeled MapMarker1000 molecular weight standards (BioVentures). The raw capillary electrophoresis data was processed using Attagraph software (Attagene).

Nuclear receptor subfamily 1 group I member 2 (Homo sapiens), sequence (O75469 whole entry, looked up): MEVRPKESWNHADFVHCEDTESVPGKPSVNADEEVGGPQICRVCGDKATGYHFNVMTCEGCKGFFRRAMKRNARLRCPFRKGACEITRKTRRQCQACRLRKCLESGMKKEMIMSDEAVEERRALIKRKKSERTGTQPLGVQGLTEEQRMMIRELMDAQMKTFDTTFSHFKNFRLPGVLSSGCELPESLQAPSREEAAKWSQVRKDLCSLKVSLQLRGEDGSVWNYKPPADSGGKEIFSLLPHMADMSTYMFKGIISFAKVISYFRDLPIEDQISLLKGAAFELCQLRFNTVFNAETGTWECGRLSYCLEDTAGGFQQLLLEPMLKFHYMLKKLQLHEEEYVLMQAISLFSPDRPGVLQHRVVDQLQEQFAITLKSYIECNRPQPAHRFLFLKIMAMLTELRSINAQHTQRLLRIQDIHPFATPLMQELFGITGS

outcome, inactive:
COCC1CCC(CO)CC1 (stereo not given)
CC(C)[C@@H]1CC[C@@H](C)C[C@H]1O
CCc1cccc(CC)c1NC(=O)C(=O)O
O=S(=O)(O)c1ccccc1
Cc1cncc(C)c1
O=S(=O)(O)c1ccc2cc(O)ccc2c1
C[C@]12CC[C@@H]3c4ccc(O)cc4CC[C@H]3[C@@H]1C[C@@H](O)[C@@H]2O
NNC(=O)CCCCC(=O)NN
O=c1cc(-c2ccccc2)oc2ccc3ccccc3c12
CCOC=C(C(=O)OCC)C(=O)OCC
COC(=O)C(F)(F)C(F)(F)C(F)(F)C(F)(F)C(F)(F)F
CCOC=O
CCOC(=O)CN[C@@H](C(=O)N1CC[C@H]1C(=O)NCc1ccc(/C(N)=N/O)cc1)C1CCCCC1
O=C(CC(=O)C(F)(F)C(F)(F)C(F)(F)F)c1cccs1
CCCCCCCCCCCCCC[n+]1ccccc1
COC1=CC(=O)C[C@@H](C)[C@]12Oc1c(Cl)c(OC)cc(OC)c1C2=O
O=C(O)C(=O)O
CCCCN(C)C
CC(O)COc1ccccc1 (stereo not given)
O=C(c1cc(O)c(O)c(O)c1)c1ccc(O)c(O)c1O
CCC(=O)C=Cc1ccc(OC)cc1

AC50, active:
CCC(C)c1ccccc1O (stereo not given) 45.7 µM and 24.8 µM
CCCCCCOC(=O)c1ccc(O)cc1 25.6 µM
CC1=CC(=O)c2ccccc2C1=O 7.29 µM
O=C(Nc1ccc(Cl)c(Cl)c1)c1cc(Cl)cc(Cl)c1O 2.74 µM
Clc1ccc2c(Cl)ccnc2c1 25.8 µM
Cc1ccc2ccc3ccc(C)cc3c2c1 14.4 µM
Cc1cc(Cc2cc(C)cc(C(C)(C)C)c2O)c(O)c(C(C)(C)C)c1 0.0594 µM
C=CC(=C)CC/C=C(\C)CCC=C(C)C 6.93 µM
C=CCOCC(CO)(CO)CO 15.1 µM
Cc1ccc(C(=O)c2ccccc2)cc1 19.9 µM
O=c1cc(-c2ccccc2)oc2ccc3ccccc3c12 5.62 µM
CCN(CCC#N)c1ccccc1 38.1 µM
C/C=C/C(=O)C1=C(C)CCCC1(C)C 19.8 µM
O=C(CC(=O)C(F)(F)C(F)(F)C(F)(F)F)c1cccs1 13.9 µM
C=COC(=O)C(C)(C)CCCCCC 36.5 µM
O=C1Cc2ccccc2N1c1c(Cl)cccc1Cl 0.517 µM
CC1COCc2cc3c(cc21)C(C)(C)C(C)C3(C)C (stereo not given) 2.14 µM
CCOC(OCC)C(=O)c1ccccc1 16.7 µM
CS(=O)(=O)c1ccc([C@@H](CC2CCCC2)C(=O)Nc2cnccn2)cc1Cl 3.42 µM
